For 32 compounds, red/green cell ratio (normalised) and normalised cell number results are on record in PubChem BioAssay.

Molecules are shown by their SMILES. Activity calls are given as the source filed them.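 The calls were made as follows: active = compounds killing one labelled cell type while sparing the other, by normalised counts and ratio limits, not self-fluorescent; inactive = the rest.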

The experiment can be described thus: differential killing of epithelial or mesenchymal cells, primary screen, imaging, PC-3E GFP, TEM4-18 mCherry, co-culture (AID 1345086).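 As to all read-outs here: cells exposed to compound for 72 h before imaging.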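 As to red/green cell ratio (normalised): normalised mesenchymal count divided by normalised epithelial count so high means epithelial killing.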 Particulars: imaging cell counts, at 1 µM; for red/green cell ratio (normalised): actives lie on both sides, counts scaled to control wells, 1 = unselective.
[1] abbreviates: measured here: epithelial PC-3E GFP cell survival.
The mark [2] stands for this setting: measured here: mesenchymal TEM4-18 mCherry cell survival.

For the compound `CC(C)CCCC(C)C1CCC2C3CC[C@H]4CCCC[C@]4(C)C3CC[C@]12C` (stereo partly specified), the red/green cell ratio (normalised) was 0.9 (inactive). The normalised cell number under setting [1] is 1.1. This compound also had a normalised cell number under setting [2] of 0.99.
`COC(=O)C[C@H]1C(C)(C)C(=O)[C@@H]2CC3=C4CC(=O)O[C@@H](c5ccoc5)[C@]4(C)CCC3C1(C)C2=O` (stereo partly specified): the red/green cell ratio (normalised) is 1.01 (inactive). This compound returned a normalised cell number under setting [1] of 0.78. Moreover, the normalised cell number under setting [2] came out at 0.78.
For `COc1c(N2CC[C@@H](CN)C2)c(F)cc2c(=S)c(C(=O)O)cn(C3CC3)c12`, the red/green cell ratio (normalised) was 1.12 (inactive). Also, under setting [1], the normalised cell number was 1.08. The same compound gave a normalised cell number under setting [2] of 1.2.
Regarding `CC(=O)O[C@@H]1CC2C(C)(C)C(=O)CC[C@]2(C)C2CC[C@@]3(C)[C@H](c4ccoc4)OC(=O)C4OC43[C@@]21C` (stereo partly specified), the red/green cell ratio (normalised) was 1.03 (inactive). For the same compound, under setting [1], the normalised cell number amounted to 0.94. Under setting [2], this compound displayed a normalised cell number of 0.97.
For `COc1cc(C(O)CO)oc1C=O` (stereo unspecified), in that order: 0.86 (inactive), 1.08 and 0.93.
As for `COc1c(N2CC[C@@H](CN)C2)c(F)cc2c(=O)c(C(=O)O)cn(CCCN3C(=O)c4ccccc4C3=O)c12`, the red/green cell ratio (normalised) was 1.07 (inactive). This compound registered a normalised cell number under setting [1] of 1.03. Under setting [2], this compound registered a normalised cell number of 1.1.
For `NC(=O)c1c(Cl)nc(Cl)c2ccccc12`, in that order: 1.12 (inactive), 0.92 and 1.03.
Take `CC1(C)CC2C1CCC1(CBr)CCC3C(CC(=O)O)C(=O)OC32C1` (stereo unspecified): the red/green cell ratio (normalised) was 0.9 (inactive). This compound yielded a normalised cell number under setting [1] of 1.14. The normalised cell number under setting [2] was found to be 1.02.
Regarding `Cc1ccc(S[C@H]2OC(COS(=O)(=O)c3ccc(C)cc3)C(O)[C@@H]3OC(=O)N[C@H]23)cc1` (stereo partly specified), the red/green cell ratio (normalised) is 0.86 (inactive). The compound also showed a normalised cell number under setting [1] of 1.19. The compound further gave a normalised cell number under setting [2] of 1.02.
On the same counts, the results for `COC(=O)[C@]12Oc3c(c(O)cc4c3C3C=C[C@]5(C4)C(=C(O)c4c(O)cc(C)cc4[C@@H]5OC(C)=O)C3=O)C(O)=C1C(=O)C=C[C@@H]2O` are 0.99 (inactive), 0.87 and 0.86.
In the case of `CC(C)[C@H]1COC(=S)N1C(C)CC(=O)N1CCOC1=O` (stereo partly specified), the red/green cell ratio (normalised) was 1.02 (inactive). Under setting [1], the normalised cell number came to 1.09. The compound further came in with a normalised cell number under setting [2] of 1.11.
In the case of `CC(=O)OCC1O[C@H](Sc2ccc(C)cc2)[C@@H]2[C@@H](OC(=O)N2Cc2ccccc2)C1OC(C)=O` (stereo partly specified), the red/green cell ratio (normalised) was 0.83 (inactive). The normalised cell number under setting [1] was 1.3. Besides, under setting [2], the normalised cell number amounted to 1.08.
Regarding `O=c1c(-c2ccc(O)cc2)coc2c(C3O[C@H](CO)[C@@H](O)[C@H](O)[C@H]3O)c(O)ccc12` (stereo partly specified), the red/green cell ratio (normalised) was 1 (inactive). The normalised cell number under setting [1] was found to be 1.12. The compound further registered a normalised cell number under setting [2] of 1.13.
For `COc1ccc(-c2oc3ccccc3c(=O)c2OC)cc1`, in that order: 0.92 (inactive), 1.18 and 1.08.
Turning to `Cc1ccc([C@H](C)CC(=O)N2C(=S)O[C@H]3Cc4ccccc4[C@H]32)cc1`, the red/green cell ratio (normalised) was 0.95 (inactive). Further, the normalised cell number under setting [1] came out at 1.05. Further, the normalised cell number under setting [2] turned out to be 1.
On to `O=C(O)c1ccc([C@H](O)c2ccccc2)cn1`, for which the red/green cell ratio (normalised) is 1.05 (inactive). In addition, the normalised cell number under setting [1] was determined as 1.03. The compound further yielded a normalised cell number under setting [2] of 1.09.
As to `COc1cc(C)c(Oc2cc(C)cc(O)c2O)c(O)c1`, the red/green cell ratio (normalised) is 0.97 (inactive). The normalised cell number under setting [1] is 1.18. This compound gave a normalised cell number under setting [2] of 1.15.
For `COC(=O)c1cc(Br)ccc1Cl`, in that order: 1.04 (inactive), 1.12 and 1.17.
Regarding `CC(CCC(=O)O)[C@H]1CCC2C3CC[C@@H]4C[C@H](O)CC[C@]4(C)C3C[C@H](O)[C@@]21C` (stereo partly specified), the red/green cell ratio (normalised) is 1.05 (inactive). Also, under setting [1], the normalised cell number was found to be 0.86. Moreover, under setting [2], the normalised cell number came to 0.91.
Regarding `C=C1C(=O)OC(C(=O)OC)C1CCCCCCCC(C)O` (stereo unspecified), the red/green cell ratio (normalised) was 1.07 (inactive). Under setting [1], this compound returned a normalised cell number of 1.11. Also, the normalised cell number under setting [2] amounted to 1.18.
On the same counts, the results for `CC(=O)OC1(C)CC[C@@]23CC1C(C)(C)[C@@H]2CC[C@H]3C` (stereo partly specified) are 0.99 (inactive), 1.16 and 1.15.
On to `COc1cc(OC)c2c(c1)OC(c1ccccc1)CC2=O` (stereo unspecified), for which the red/green cell ratio (normalised) was 1.1 (inactive). The compound further had a normalised cell number under setting [1] of 0.99. The same compound yielded a normalised cell number under setting [2] of 1.08.
As for `O=C(NCC1O[C@@H](OC2C(NC(=O)c3ccccc3)C[C@@H](NC(=O)c3ccccc3)[C@H](OS(=O)(=O)O)[C@H]2OC2OC(COS(=O)(=O)O)C(OC3OC(CNC(=O)c4ccccc4)[C@@H](OS(=O)(=O)O)[C@H](OS(=O)(=O)O)[C@H]3NC(=O)c3ccccc3)C2OS(=O)(=O)O)[C@H](NC(=O)c2ccccc2)[C@@H](OS(=O)(=O)O)C1OS(=O)(=O)O)c1ccccc1` (stereo partly specified), the red/green cell ratio (normalised) was 0.97 (inactive). The compound further gave a normalised cell number under setting [1] of 0.96. Moreover, the normalised cell number under setting [2] was 0.93.
For `C[C@H]1[C@H](C)CC[C@]2(C(=O)O)CC[C@]3(C)C(=CCC4[C@@]5(C)C[C@@H](O)[C@H](O)[C@@](C)(CO)C5CC[C@]43C)[C@H]12` (stereo partly specified), in that order: 1.16 (inactive), 0.97 and 1.13.
On to `CC1OC(O[C@H]2/C=C/C=C/C=C/C=C/C=C/C=C/C=C/[C@H](C)[C@@H](O)[C@@H](C)[C@H](C)OC(=O)CC(O)CC(O)CCC(O)C(O)CC(O)C[C@]3(O)C[C@H](O)C(C(=O)O)C(C2)O3)C(O)[C@@H](N)C1O` (stereo partly specified), for which the red/green cell ratio (normalised) is 1 (inactive). Moreover, the normalised cell number under setting [1] amounted to 1.18. The same compound gave a normalised cell number under setting [2] of 1.18.
Turning to `CCCCCCCCCCCC[C@H](C(=O)O)[C@@H](C)C(=O)O`, the red/green cell ratio (normalised) is 1.15 (inactive). Under setting [1], this compound had a normalised cell number of 0.84. Under setting [2], this compound registered a normalised cell number of 0.97.
On the same counts, the results for `CC(=O)O[C@H]1CC[C@@]2(C)C(=CCC3C2CC[C@@]2(C)C3CC[C@@H]2C(C)CCCC(C)C)C1` (stereo partly specified) are 1.16 (inactive), 0.99 and 1.15.
For `CCC(=O)O[C@]1(C(=O)SCF)[C@H](C)CC2C3CC(F)C4=CC(=O)C=C[C@]4(C)C3(F)[C@@H](O)C[C@@]21C` (stereo partly specified), in that order: 1.04 (inactive), 0.87 and 0.9.
On the same counts, the results for `O=C(O)C(O)C(O)C(O)C(O)C(=O)O` (stereo unspecified) are 1.01 (inactive), 1.04 and 1.05.
For the compound `O=C1NCC[C@@H]1Oc1ccc(Oc2cnc3ccc(Cl)cc3n2)cc1`, the red/green cell ratio (normalised) is 0.74 (inactive). The same compound registered a normalised cell number under setting [1] of 1.03. The normalised cell number under setting [2] was 0.76.
For `CN(C(=O)Cc1ccccc1)C1C(O[C@@H]2OC(COS(=O)(=O)O)C(NC(=O)Cc3ccccc3)[C@H](OS(=O)(=O)O)[C@H]2OS(=O)(=O)O)OC2C[C@@H](NC(=O)Cc3ccccc3)[C@@H](OC3C(NC(=O)Cc4ccccc4)C[C@@H](NC(=O)Cc4ccccc4)[C@H](OS(=O)(=O)O)[C@H]3OS(=O)(=O)O)OC2C1OS(=O)(=O)O` (stereo partly specified), in that order: 0.95 (inactive), 1.04 and 0.99.
On the same counts, the results for `COc1ccc2oc(-c3ccccc3OC)cc(=O)c2c1` are 0.85 (inactive), 1.16 and 0.98.
